Screening results deposited in PubChem by several laboratories.
tim10-1 inh – tim10-1 yeast growth inhibition; S. cerevisiae tim10-1 ts strain growth, BacTiter-Glo, 24 h; inhibition, % at 20 µM; 330,000 tested, 2.2% active; AID 463190;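 active means inhibition of at least 40%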;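 further: mutant grown at 25 °C; 0% = DMSO wells with yeast and 100% = wells holding no yeast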
TIM10 inh – TIM10 yeast growth inhibition; S. cerevisiae TIM10 strain growth, BacTiter-Glo luminescence, 24 h; 330,000 tested, 1.4% active; AID 463195; inhibition, % at 10 µM;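 active means inhibition of 40% or more at the single tested concentration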;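 further: wild-type TIM10 isogenic control strain grown at permissive 25 °C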
NALP1 yeast inh – blocks the NALP1 inflammasome reconstituted in yeast. 280,000 tested, 0.61% active. inhibition, % at 10 µM. S. cerevisiae NALP1/ASC/caspase-1 growth, X-gal OD620, 72 h; in the data active means inhibition mostly above about 24%, no sharp cut-off; inactive means mostly below about 32%
tim23-1 inh – inhibits growth of tim23-1 mutant yeast; S. cerevisiae tim23-1 growth, BacTiter-Glo luminescence, 24 h; inhibition, % at 20 µM; 330,000 tested, 1.3% active; AID 463212;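 active means growth inhibition of the mutant yeast at or above 50%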;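 further: temperature-sensitive mutant grown at 25 °C; plate controls were DMSO-treated mutant yeast for no effect and medium wells lacking yeast for full effect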
NALP3 yeast inh – NALP3 inhibition in yeast | 330,000 tested, 0.39% active | inhibition, % at 10 µM | Yeast reconstituted NLRP3/ASC/caspase-1, beta-gal luminescence, 24 h;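 active means inhibition of 50% or more; inactive means inhibition below 50%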;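 further: plate controls were induced DMSO wells for no effect and uninduced yeast grown without galactose for full effect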
V-ATPase pH – yeast V-ATPase proton transport regulation by pHLuorin; response, % at 10 µM; S. cerevisiae, pHLuorin cytosolic pH fluorescence; 350,000 tested, 0.37% active; in the data active means response mostly above about 7.3%, no sharp cut-off; inactive means mostly below about 5.4%; further: actives read high
tim10-1 confirm – tim10-1 yeast growth inhibition, confirmed. AID 463213. S. cerevisiae tim10-1 ts strain growth, BacTiter-Glo, 24 h. 7,400 tested, 56% active. shares compounds with tim10-1 inh. inhibition, % at 20 µM;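 active means inhibition of yeast growth at or above a set limit in either of two repeat tests at 20 µM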;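 further: tim10-1 mutant grown at permissive 25 °C to find synthetic lethal compounds; 0% = DMSO yeast wells and 100% = medium wells without yeast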
Starred values were filed as active, the others as inactive. The list is not random: actives were taken first. Their share in the collection is about 4.2%.

Results for O=C(c1ccc(S(=O)(=O)NCC2CCCO2)cc1)N1CCN(c2cccc(Cl)c2)CC1 (centres undefined) ?
NALP1 yeast inh: 7.2; V-ATPase pH: -1.4

What do the screens show for `Cc1c(C(=O)N2CCC(C)CC2)oc2ccc3c(c12)C(O)CC1(CCCCC1)O3` (centres undefined)?
tim10-1 inh: 49.1*; TIM10 inh: 15.4; NALP1 yeast inh: 27.5; tim23-1 inh: 44.6; NALP3 yeast inh: 17.9; V-ATPase pH: -0.8; tim10-1 confirm: 14.1

What do the screens show for `CNc1ccccc1C(C)(C)c1cc(-c2ccc(F)cc2)no1`?
tim10-1 inh: 25.0; TIM10 inh: 25.4; NALP1 yeast inh: 30.4; tim23-1 inh: 34.1; NALP3 yeast inh: 12.0; V-ATPase pH: 0.0

Results for CC1(C)NC(=O)N(CC(=O)N2CCCC(C(F)(F)F)C2)C1=O (centres undefined) ?
tim10-1 inh: 0.2; TIM10 inh: -0.6; tim23-1 inh: 4.0; NALP3 yeast inh: 12.5; V-ATPase pH: 11.9

What do the screens show for `CCN(CC)C(=S)SCC(=O)Nc1nc(-c2ccccc2)c(-c2ccccc2)o1`?
tim10-1 inh: 40.7*; TIM10 inh: 19.2; NALP1 yeast inh: 28.9; tim23-1 inh: 18.3; NALP3 yeast inh: -54.5; V-ATPase pH: 8.3; tim10-1 confirm: 11.5

What do the screens show for `O=S(=O)(NCCSCc1ccc(Cl)cc1Cl)c1ccc2c(c1)OCCO2`?
tim10-1 inh: 45.0*; TIM10 inh: 19.1; NALP1 yeast inh: 5.9; tim23-1 inh: 27.6; NALP3 yeast inh: 1.7; V-ATPase pH: -3.2; tim10-1 confirm: 33.5*

What do the screens show for `CCN(CC)S(=O)(=O)c1ccc(OC)c(NC(=O)c2ccc(-n3cncn3)c([N+](=O)[O-])c2)c1`?
tim10-1 inh: -2.1; TIM10 inh: 0.6; tim23-1 inh: -1.7; NALP3 yeast inh: 17.7; V-ATPase pH: -6.3

Results for O=C(NC1=NCCS1)c1cccc(Br)c1 ?
tim10-1 inh: 13.5; TIM10 inh: 2.2; tim23-1 inh: 20.4; NALP3 yeast inh: 26.8; V-ATPase pH: -0.3

Results for Cc1cc(O)c2c(c1)C(=O)c1cc(O)cc(O)c1C2=O ?
tim10-1 inh: 45.4*; TIM10 inh: 24.1; tim23-1 inh: 44.3; NALP3 yeast inh: 44.1; V-ATPase pH: -1.1; tim10-1 confirm: 22.8

How did O=C(NNC(=O)c1cc2cc(OC(F)(F)F)ccc2[nH]1)c1cccc(C(F)(F)F)c1 do in these assays?
tim10-1 inh: -10.1; TIM10 inh: -0.9; NALP1 yeast inh: 5.0; tim23-1 inh: 6.2; NALP3 yeast inh: 15.3; V-ATPase pH: -2.5

How did O=S(=O)(/C=C/c1ccccc1)n1cnc2ccccc21 do in these assays?
tim10-1 inh: 44.4*; TIM10 inh: 37.6; NALP1 yeast inh: 4.8; tim23-1 inh: 29.0; NALP3 yeast inh: 8.8; V-ATPase pH: -3.0; tim10-1 confirm: 32.3*

What do the screens show for `Cc1c(C(=O)Nc2ccc3c(c2)OCCO3)sc2ncnc(N3CCCCC3C)c12` (centres undefined)?
tim10-1 inh: 46.3*; TIM10 inh: 5.0; NALP1 yeast inh: -4.6; tim23-1 inh: 46.3; NALP3 yeast inh: 3.8; V-ATPase pH: -0.5; tim10-1 confirm: 19.6

Results for O=S(=O)(c1ccc(-c2csc(-c3cccnc3)n2)cc1)N1CCCC1 ?
tim10-1 inh: 43.8*; TIM10 inh: 27.5; NALP1 yeast inh: 30.5; tim23-1 inh: 31.0; NALP3 yeast inh: -47.2; V-ATPase pH: -0.7; tim10-1 confirm: 38.5*

Results for CCCOc1cccc(-c2cc(-c3n[nH]c(=S)n3CC)c3ccccc3n2)c1 ?
tim10-1 inh: 43.4*; TIM10 inh: 39.1; NALP1 yeast inh: -2.0; tim23-1 inh: 38.3; NALP3 yeast inh: 37.4; V-ATPase pH: -0.9; tim10-1 confirm: 32.2*

Results for CCOc1ccc(S(=O)(=O)N(CC(=O)NN=C2CCN(C)CC2)c2ccc(C)cc2)cc1 ?
tim10-1 inh: 27.7; TIM10 inh: 0.4; NALP1 yeast inh: 8.9; tim23-1 inh: 13.4; NALP3 yeast inh: 13.9; V-ATPase pH: 8.3

Results for O=C(OCc1ccc(F)cc1)c1cc2ccccc2cc1O ?
tim10-1 inh: 11.4; TIM10 inh: 1.8; NALP1 yeast inh: 5.3; tim23-1 inh: 21.1; NALP3 yeast inh: -14.3; V-ATPase pH: -1.1

What do the screens show for `COc1cccc(C(C)NC(=S)NCc2ccc(F)cc2)c1` (centres undefined)?
tim10-1 inh: 41.8*; TIM10 inh: 24.8; NALP1 yeast inh: 15.7; tim23-1 inh: 24.2; NALP3 yeast inh: 9.5; V-ATPase pH: 1.3; tim10-1 confirm: -0.6

What do the screens show for `O=C(NCc1ccccc1)C(Cc1ccccc1)N1C(=O)C2C3CCC(C3)C2C1=O` (centres undefined)?
tim10-1 inh: 40.4*; TIM10 inh: 2.1; NALP1 yeast inh: -12.5; tim23-1 inh: 13.6; NALP3 yeast inh: -0.7; V-ATPase pH: 1.2; tim10-1 confirm: 15.7

What do the screens show for `COc1ccc(-c2nc3ccccn3c2NCc2ccc3c(c2)OCO3)cc1`?
tim10-1 inh: 42.4*; TIM10 inh: 34.3; NALP1 yeast inh: -0.2; tim23-1 inh: 38.7; NALP3 yeast inh: 15.7; V-ATPase pH: 7.4; tim10-1 confirm: 13.2

Results for COc1ccc(C(=O)Nc2ccc(Cl)cc2C(=O)NCc2ccco2)cc1OC ?
tim10-1 inh: 42.7*; TIM10 inh: 16.4; NALP1 yeast inh: 0.7; tim23-1 inh: 29.9; NALP3 yeast inh: 28.3; V-ATPase pH: -2.9; tim10-1 confirm: 15.2

How did CCCCN(CC)c1nc(-c2ccncc2)nc2ccccc12 do in these assays?
tim10-1 inh: 43.1*; TIM10 inh: 25.1; NALP1 yeast inh: 20.0; tim23-1 inh: 38.6; NALP3 yeast inh: 30.0; V-ATPase pH: -0.6; tim10-1 confirm: 15.3

Results for CCCCC(=O)Nc1nc2ccc(C(=O)OC)cc2s1 ?
tim10-1 inh: 46.2*; TIM10 inh: 35.4; NALP1 yeast inh: 11.2; tim23-1 inh: 28.9; NALP3 yeast inh: -7.6; V-ATPase pH: -2.8; tim10-1 confirm: 20.2

How did CCCC[C@@H](CNC)NC[C@H](Cc1ccc(O)cc1)NCCc1ccc(OCC)cc1 do in these assays?
tim10-1 inh: 4.9; TIM10 inh: 8.8; NALP1 yeast inh: 15.4; tim23-1 inh: 1.0; NALP3 yeast inh: 8.7; V-ATPase pH: -2.6

What do the screens show for `CCc1cc(=O)oc2cc(OC3CCCCC3=O)ccc12` (centres undefined)?
tim10-1 inh: 42.7*; TIM10 inh: 5.1; NALP1 yeast inh: 11.7; tim23-1 inh: 35.1; NALP3 yeast inh: 4.8; V-ATPase pH: -2.7; tim10-1 confirm: 13.3

What do the screens show for `CCN1C[C@@H]2[C@@H]3C(=O)N(Cc4ccccc4)C(=O)[C@@H]3[C@](CC)(C(=O)OC)N2C1=NC`?
tim10-1 inh: 12.5; TIM10 inh: -9.0; tim23-1 inh: 32.0; V-ATPase pH: -1.8

Results for Cc1cc2cc(CCNC(=O)CCc3ccccc3)c(=O)[nH]c2cc1C ?
tim10-1 inh: -9.8; TIM10 inh: 1.2; NALP1 yeast inh: 19.8; tim23-1 inh: 1.3; NALP3 yeast inh: 8.2; V-ATPase pH: -1.5

What do the screens show for `CCOC(=O)c1c(NC(=O)COC(=O)Cc2n[nH]c(=O)c3ccccc23)sc(C(=O)NC)c1C`?
tim10-1 inh: -8.3; TIM10 inh: 11.2; tim23-1 inh: 1.0; NALP3 yeast inh: 10.3; V-ATPase pH: 0.3
